# Screen size: about 360,000 compounds; about 3,100 (0.86%) were called active.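 How the source made its calls: active means at least 50% inhibition at 5 µM, scaled per plate between neutral and stimulator controls; inactive means the rest.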 The list comes from a sample in which actives are over-represented; it also holds similar structures and randomly drawn compounds.
# Experiment: NF-kB reporter blockers in CF airway cells – cell-based, GFP fluorescence, uHTS, primary screen (AID 588850);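 further: PAF is a Pseudomonas aeruginosa culture filtrate used as stimulus; plate controls were PAF-stimulated DMSO wells for no effect and unstimulated DMSO wells for full effect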
# Settings: KKLEB NF-kB-GFP reporter, PAF-induced, GFP fluorescence overnight; at 5 µM; hits give high values
row,SMILES,inhibition
1,CCOC(=O)CC1=C(C(=O)OCC)C2(C(=O)N1)C(C(=O)OC)=C(N)Oc1ccccc12 (stereo not given),-14% (inactive)
2,CN(C)S(=O)(=O)c1cc(C(=O)N2CCC(C(=O)O)(c3ccccc3)CC2)ccc1Cl,7.2% (inactive)
3,CC1(C)C(c2ccccc2)=NC(c2cccnc2)=[N+]1[O-],7.5% (inactive)
4,CCC1(C)CC(CCNCc2ccc(N(C)C)cc2)(c2ccc(F)cc2)CCO1 (stereo not given),22.8% (inactive)
5,O=c1[nH]c2ccccc2n1C1CCN(C(c2ccnc3ccccc23)c2nnnn2Cc2ccccc2)CC1 (stereo not given),39.9% (inactive)
6,CC[N+](CC)(CC)CCCCCCCCCC[N+](CC)(CC)CC,9.5% (inactive)
7,CCOC(=O)C1(Cc2ccc(Cl)cc2)CCN(C(C)CCn2cccn2)CC1 (stereo not given),29.4% (inactive)
8,Cc1cccc(NC(=O)OC2CN3CCC2CC3)c1 (stereo not given),9% (inactive)
9,O=C(CCN1CCCCC1)NCC(=O)Nc1ccc(Br)cc1C(=O)c1ccccc1,-1.9% (inactive)
10,CN(C)C(=O)Oc1ccc(NC(=O)N2CCOCC2)cc1,-9.2% (inactive)
11,c1cncc(CNC2=NCCC2)c1,13.7% (inactive)
12,COc1c(O)ccc2c1-c1c3c(cc4c1C(C2)N(C)CC4)OCO3 (stereo not given),-18.7% (inactive)
13,CC(C)Oc1cccc(C(=O)C2CCCN(C3CCOCC3)C2)c1 (stereo not given),-10.1% (inactive)
14,O=C(CCC(=O)N1C[C@H]2C[C@@H](C1)c1cccc(=O)n1C2)NCc1ccccc1C(F)(F)F,-6.7% (inactive)
15,Cc1nn(-c2ccccc2)c(C)c1NC(=O)COC(=O)Cc1ccccc1,5.1% (inactive)
16,COc1ccc(-n2nnnc2C(c2cccc3ccccc23)N2CCC(n3c(=O)[nH]c4ccccc43)CC2)cc1 (stereo not given),53.2% (active)
17,COC(=O)COc1cc(C)cc2oc(=O)c3c(c12)CCCC3,5.1% (inactive)
18,C[C@]12CC[C@H](O)C[C@H]1CC[C@@H]1C2CC[C@]2(C)[C@@H](C3=CC(=O)OC3)[C@@H](O)C[C@]12O (stereo not given in full),53.2% (active)
19,CC1=C(C(=O)Nc2ccccc2)SCCO1,-0.6% (inactive)
20,O=c1[nH]c2ccccc2n1C1CCN(C(c2ccccc2)c2nnnn2Cc2ccccc2)CC1 (stereo not given),85.1% (active)
21,O=C1NCN(c2ccccc2)C12CCN(C(c1cccs1)c1nnnn1C1CCCCC1)CC2 (stereo not given),-6.5% (inactive)
22,CC(C)(C)c1ccc(OC(=O)N2CCCCC2)cc1,16% (inactive)
23,COC(=O)C1=C(c2ccccc2OCc2ccccc2)C[C@@H]2CC[C@H]1N2C(=O)NCc1ccc(OC)cc1,-7.5% (inactive)
24,CSCCC(c1nnnn1C(C)(C)C)N1CCC(n2c(=O)[nH]c3ccccc32)CC1 (stereo not given),-10.2% (inactive)
25,CCCCCCCCCCCCn1ccc(=N)cc1,61.8% (active)

row,SMILES,inhibition
1,CC(=CCOc1ccc2ccc(=O)oc2c1)C1=CC(=O)C(C)(C)O1,75.5% (active)
2,Cc1cc(C)c2c(c1)NP(=S)(c1ccccc1)N2 (stereo not given),24.3% (inactive)
3,COc1cccc(C(c2nnnn2-c2ccc3c(c2)OCCO3)N2CCC3(CC2)C(=O)NCN3c2ccccc2)c1OC (stereo not given),-0.8% (inactive)
4,CC1=C2C(=O)C3C(CC=C4CC(OC5OC(O)C(O)C(O)C5CO)CCC43C)C2CCC12OC1CC(C)CNC1C2C (stereo not given),7.6% (inactive)
5,CC=C(C)C(=O)OC1CCN2CC=C(COC(=O)C(O)(C(C)OC)C(C)(C)O)C12 (stereo not given),1.6% (inactive)
6,CN(C)CCCN=Cc1c(O)n(Cc2ccco2)c(=O)[nH]c1=O,13.6% (inactive)
7,CCOP(=O)(OCC)C(NC(=O)NC)C(N)=O (stereo not given),-12.3% (inactive)
8,O=c1c2ccccc2[nH]c(=S)n1-c1cccc(Cl)c1,-27.2% (inactive)
9,CN1CCc2cc3c(cc2[C@H]1[C@@H]1OC(=O)c2c1ccc1c2OCO1)OCO3,15.1% (inactive)
10,C=CCN1C(=O)C2(C(C(=O)OCC)=C(N)Oc3c2c(=O)oc2ccccc32)c2ccccc21 (stereo not given),-5.7% (inactive)
11,COC1C(O)C(C)OC(OC2CCC3(C=O)C(CCC4C3CCC3(C)C(C5=CC(=O)OC5)CCC43O)C2)C1O (stereo not given),91.1% (active)
12,CC(=O)OC1C2(CC3N4C(=O)C5(CO)SSC4(CC31O)C(=O)N5C)OC(C)C(C)(C)C2=O (stereo not given),88.5% (active)
13,Cc1ccc(-c2nn(CCC#N)cc2C(=O)O)cc1C,13.3% (inactive)
14,CCC(C)(O)C(=O)OC1C(=O)OC2CC3C(C)=CC(=O)C(O)C3(C)C3C4(O)OCC23C1C(C)C4O (stereo not given),91.3% (active)
15,N=c1ccccn1Cc1ccccc1,14.3% (inactive)
16,O=C1NC(=O)N(CCc2ccc(F)cc2)C(=O)/C1=C/C=C/c1ccccc1,101% (active)
17,CN(C)CC1Oc2ccccc2OC1(O)c1ccccc1 (stereo not given),75.7% (active)
18,COC(=O)C1=C(c2cccc(OCc3ccccc3)c2)C[C@@H]2CC[C@H]1N2C(=O)NCc1ccc(Br)cc1,6.2% (inactive)
19,CN(C)CC1CCCCC1=O (stereo not given),6% (inactive)
20,O=C1NC(=O)C(Cc2ccccc2)C(=O)N1,-11% (inactive)
21,CC(CC(C#N)(c1ccccc1)c1ccccc1)N1CCCCC1 (stereo not given),7.8% (inactive)
22,COC(=O)C1=C(c2ccccc2)C[C@@H]2CC[C@H]1N2C(=O)N1CCCCC1,-2.3% (inactive)
23,CCOC(=O)c1cccc(C2=C(CNC(=O)c3ccncc3)[C@H]3CC[C@@H](C2)N3Cc2ccccc2)c1,2.6% (inactive)
24,CCOP(=S)(OCC)SCOC(=O)NCC(=O)OC,-6.4% (inactive)
25,CC12CCC(O)CC1CCC1C2CCC2(C)C(C(=O)CC(O)C(F)(F)F)CCC12 (stereo not given),9.6% (inactive)
